Experimental findings from PubChem BioAssay (NCATS) are described below.

Records with an inconclusive call do not appear. Where a call stands in place of a potency, no number is given. Activity calls are given as the source filed them. The call rests on the fitted dose curve; in most records, active means well fitted inhibition curve with a large enough effect; inconclusive means small, poorly fitted or top-dose-only effect; inactive means no such curve, though single readings can be large or run the other way.
Potency means the concentration at half of the fitted maximal effect.

The nature of this test: Counterscreen qHTS for small molecule stabilizers of the endoplasmic reticulum resident proteome: GLuc-NoTag assay (AID 1508627). Particulars: Gaussia luciferase NoTag secretion counterscreen, luminescence, thapsigargin 100 nM for final 4 h; series mostly up to 76.4 µM. The text has this: Assay Provider: Brandon K. Harvey Ph.D.
National Institute on Drug Abuse, National Institutes of Health, Baltimore, MD
Endoplasmic reticulum (ER) dysregulation is associated with human pathologies including neurodegenerative, cardiovascular, muscular, and diabetic conditions. Maintenance of ER calcium is critical for functions of the ER and its depletion can lead to loss of ER resident proteins, in a process termed exodosis. Therapeutic compounds capable of attenuating the redistribution of ER proteins under pathological conditions may slow or stop disease progression. To identify such compounds, we performed a quantitative high-throughput screen (qHTS) using the SERCaMP assay, which monitors secretion of ER resident proteins triggered by calcium depletion.
SERCaMP was initially developed as a reporter of ER calcium homeostasis using a Gaussia luciferase with a modified signal peptide and carboxy-terminus (GLuc-SERCaMP), modifications that confer secretion of the reporter in response to ER calcium depletion (Henderson et al., 2014). The assay was used to screen 9,501 compounds, including a collection of drugs approved by the FDA (US), EMA (EU), NHI (Japan), and HC (Canada) regulatory agencies (Huang et al., 2011). Since the SERCaMP reporter reflects the exodosis phenomenon (Trychta et al., 2018a), compounds identified in the screen have the potential to prevent exodosis by different mechanisms such as stabilizing ER calcium or augmenting ERS retrieval.
1. Henderson, M.J., Wires, E.S., Trychta, K.A., Richie, C.T., and Harvey, B.K. (2014). SERCaMP: a carboxy-terminal protein modification that enables monitoring of ER calcium homeostasis. Mol Biol Cell 25, 2828-2839.
2. Huang, R., Southall, N., Wang, Y., Yasgar, A., Shinn, P., Jadhav, A., Nguyen, D.T., and Austin, C.P. (2011). The NCGC pharmaceutical collection: a comprehensive resource of clinically approved drugs enabling repurposing and chemical genomics. Sci Transl Med 3, 80ps16.
3. Trychta, K.A., Back, S., Henderson, M.J., and Harvey, B.K. (2018a). KDEL Receptors Are Differentially Regulated to Maintain the ER Proteome under Calcium Deficiency. Cell Rep 25, 1829-1840 e1826.
SEQUENCE No. (1, 2, 3, etc.); […] (e.g., Cells, Incubation, Reagent, etc.); VALUE and DESCRIPTION.
1; Reagent; 5 uL; 1000 SH-SY5Y cells per wells
3; Compound; 23 nL; Control inhibitor / compound library
5; Reagent; 100 nM; Thapsigargin
7; Reagent; 1 uL; 0.5x coelenterazine
8; Detection; Luminescence; ViewLux imaging system
NOTES (numbers refer to sequence above)
1; SH-SY5Y human neuroblastoma cells stably expressing the constitutively secreted GLuc (SH-SY5Y-GLuc-NoTag) cells were seeded in 1,536 well white tissue culture treated plates (Corning, Cat# 7464) in DMEM-high glucose-sodium pyruvate (ThermoFisher Scientific, Cat #10569) supplemented with 10% bovine growth serum (Hyclone), 10 U/ml penicillin (Gibco), 10 ug/ml streptomycin (Gibco), and 20 mM HEPES.
2; Assay plates were incubated for 5 hour at 37C in a humidified incubator containing 5% CO2.
4; Cells were then incubated for 19 hours at 37C, 5% CO2.
5; Thapsigargin was added at 100 nM to deplete ER calcium stores.
6; Cells were incubated for 4 hour (37 °C, 5% CO2)
7; Gaussia luciferase in the medium was measured by adding 1 ul of 0.5x coelenterazine (final concentration 0.07x) prepared in Gaussia Luciferase Glow Assay Buffer (Pierce), without addition of the Cell Lysis Buffer Reagent.
8; Luminescence was measured using a ViewLux CCD imaging system (Perkin Elmer) equipped with clear filters. […] The same controls were also used for the calculation of the Z' factor, a measure of assay quality control, as previously described (Zhang et al., 1999). For the initial validation of activity in the SERCaMP assays, hits from the primary screen were assayed again at 11-concentrations (1.3 nM - 76.6 uM). SH-SY5Y-GLuc-SERCaMP cells were assayed for ER Ca2+ depletion as outlined above.
1. Zhang, J.H., Chung, T.D., and Oldenburg, K.R. (1999). […]
As to `Fc1ccc(C(OCCN2CCN(C/C=C\c3ccccc3)CC2)c2ccc(F)cc2)cc1`, the Potency is 39.8 µM (active).

For the compound `C[C@H]1C[C@H](C)C(=O)[C@@H]([C@H](O)CC2CC(=O)NC(=O)C2)C1`, the Potency was 1.58 µM (active).

`CC(=O)C1=C(O)[C@@H]2[C@@H]3c4c[nH]c5cccc(c45)C[C@@H]3C(C)(C)N2C1=O`: the Potency entry is “inactive”.

With `CN1CC[C@@]23CCCCC2C1Cc1ccc(O)cc13` (stereo not given in full), the Potency result is “inactive”.

Turning to `CC(C)=CCCN1CCC(NC(=O)C(O)(c2ccccc2)C2CCCC2)CC1` (stereo not given), the Potency result is “inactive”.

As for `CN1C2CCC1CC(OC(=O)C1CCC(C(=O)OC3CC4CCC(C3)N4C)(c3ccccc3)c3ccccc31)C2` (stereo not given), the Potency entry was “inactive”.

For `CC(C)[C@]1(O)[C@@H](OC(=O)c2ccc[nH]2)[C@@]2(O)[C@@]3(C)C[C@]4(O)O[C@@]5([C@H](O)[C@@H](C)CC[C@]35O)[C@@]2(O)C41C`, the Potency result was “inactive”.

As for `Cl.Cl.Cl.Cl.Cl.Cl.N.N.N.N.NNNNN.NNNNN.O.O.[Ru].[Ru].[Ru]`, the Potency was 12.6 µM (active).

As to `CC(C)[C@@]1(NC(=O)[C@@H]2C[C@H]3c4cccc5[nH]cc(c45)C[C@@H]3N(C)C2)O[C@@]2(O)[C@H]3CCCN3C(=O)[C@H](Cc3ccccc3)N2C1=O`, the Potency result was “inactive”.

Consider `c1ccc2sc(C3(N4CCCC4)CCCCC3)cc2c1`, for which the Potency entry was “inactive”.

In the case of `Fc1ccc(C(OCCN2CCN(C/C=C/c3ccccc3)CC2)c2ccc(F)cc2)cc1`, the Potency was 44.7 µM (active).

In the case of `NC(N)=NCCCCCCCCCCN=C(N)N`, the Potency result was “inactive”.

With `CCCCCCC[n+]1ccc(-c2cc[n+](CCCCCCC)cc2)cc1`, the Potency entry is “inactive”.

On to `CC[C@H](Oc1ccc(Cl)cc1)C(=O)OC1C[C@H]2CC[C@@H](C1)N2C` (stereo not given in full), for which the Potency result is “inactive”.

Regarding `CN1[C@@H]2CC[C@H]1CC(OC(c1ccc(F)cc1)c1ccc(F)cc1)C2` (stereo not given in full), the Potency was 44.7 µM (active).

Regarding `CC(C)(O)C1OC2CCC3(C)C(O)(CCC4Cc5c([nH]c6ccccc56)C43C)C2=CC1=O` (stereo not given), the Potency entry was “inactive”.

With `CC(C)C[C@H](NC(=O)[C@H](Cc1ccccc1)NC(=O)CNC(=O)[C@H](C)NC(=O)[C@@H](N)Cc1ccc(O)cc1)C(=O)O`, the activity change, negative = inhibition was 12% [at 9.46 µM] (inactive).

For the compound `CC(C)(O)C1O[C@H]2CC[C@@]3(C)[C@@](O)(CC[C@H]4Cc5c([nH]c6ccccc56)[C@@]43C)C2=CC1=O` (stereo not given in full), the Potency result is “inactive”.

Consider `Cn1c2c(c3ccccc31)CCNCC2`, for which the Potency result was “inactive”.

Consider `CN1C2CCC1CC(OC(c1ccc(F)cc1)c1ccc(F)cc1)C2` (stereo not given), for which the Potency is 22.4 µM (active).

Regarding `C[C@H]1CCC/C=C/C2C[C@H](O)C[C@H]2[C@H](O)/C=C/C(=O)O1` (stereo not given in full), the Potency entry was “inactive”.

With `CN1CC[C@@H]2CN3CCc4cccc(c43)[C@@H]2C1`, the Potency entry was “inactive”.

For the compound `CCCOc1ccc2[nH]cc(C3=CCNCC3)c2n1`, the Potency result is “inactive”.

With `CCN(CC)CCO[C@H]1CC[C@@]2(C)C(=CC[C@@H]3[C@H]2CC[C@]2(C)C(=O)CC[C@H]32)C1`, the Potency is 25.1 µM (active).

Consider `Oc1ccc2c3c1O[C@H]1c4[nH]c5ccccc5c4C[C@]4(O)[C@H](C2)N(CC2CC2)CC[C@@]314`, for which the Potency result was “inactive”.

With `CN1CC[C@@]2(c3cccc(O)c3)Cc3nc4ccccc4cc3C[C@H]2C1`, the Potency entry is “inactive”.

On to `C[C@H](N)Cc1c[nH]c2ccc(OCc3cccs3)cc12`, for which the Potency result is “inactive”.

Turning to `OC12C3C4CC5C6C4C1C6C(C53)N2CCc1cccc(F)c1` (stereo not given), the Potency entry was “inactive”.

For `C[C@@H](C(=O)OC1C[C@H]2CC[C@@H](C1)N2C)c1ccc(Br)cc1` (stereo not given in full), the Potency entry is “inactive”.

With `OC[C@@H]1[C@@H](O)[C@H](O)[C@H]2[C@@H](O)CCN21`, the Potency result is “inactive”.

Regarding `CN1CC[C@@H]2CN3CCc4cccc(c43)[C@H]2C1`, the Potency result is “inactive”.

For `O[C@@H]1[C@H](O)[C@H]2[C@@H](O)CCN2C[C@@H]1O`, the Potency result is “inactive”.

In the case of `CCC(Sc1ccccc1)C(=O)OC1CC2CCC(C1)N2C` (stereo not given), the Potency result is “inactive”.

Regarding `CN1C(=O)COc2c(C(=O)N[C@@H]3CN4CCC3CC4)cc(Cl)cc21`, the Potency result is “inactive”.

Consider `COc1ccc2[nH]cc(C3=CCNCC3)c2c1`, for which the Potency was 6.31 µM (active).
